PMK inhibit: blocks S. pneumoniae phosphomevalonate kinase; purified PMK, PK/LDH-coupled NADH absorbance 340 nm; inhibition, % at 10 µM; hit rate 0.49% among 65,000; AID 539;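 active = top-ranked compounds by inhibition in the single 10 µM screen, taking a fixed number of the strongest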
NADH coupling: blocks coupling enzymes of NAD/NADH assays; AID 774; coupled PK/LDH NADH assays, four targets; IC50, µM (series often up to 10 µM); hit rate 0.02% among 65,000;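 active = single-dose screening hits from any of four coupled enzyme assays that gave an IC50 when retested across doses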;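 also: the DPM-DC format reads NADH fluorescence rather than 340 nm absorbance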
Autofluor 339: intrinsic fluorescence of library compounds, ex339/em460 – biochemical, MLSMR library, data from DPM-DC assay, artefact control, profiling panel; compound autofluorescence, ex339/em460 nm, NADH buffer; hits give high values; 1 = no-compound wells, NADH background; fluorescence fold increase at 10 µM; hit rate 5.5% among 65,000; AID 709;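 active = at 10 µM, mean starting fluorescence two-fold or more over control wells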;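 also: signal is the first read of a kinetic run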
Spn DPM-DC inh: blocks S. pneumoniae diphosphomevalonate decarboxylase | hit rate 0.49% among 65,000 | purified DPM-DC, PK/LDH coupled NADH fluorescence | AID 556 | calls only at 10 µM;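 active = the 320 compounds with the highest percent inhibition in the single-dose primary screen, excluding strongly autofluorescent ones, cut at about 32% in these data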;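 also: kinetic rate of NADH fluorescence loss reporting ADP formed by the decarboxylase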
A340 absorber: absorbance at 340 nm | compound absorbance at 340 nm, fold over control | fold change at 10 µM | 65,000 tested, under 10 active;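 active = at 10 µM dose, initial 340 nm absorbance at least 2 fold that of control wells; inactive = change under 2 fold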;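 also: initial absorbance extrapolated from kinetic A340 decline of NADH oxidation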
Spn MK inh: blocks S. pneumoniae mevalonate kinase. hit rate 0.48% among 65,000. purified MK, PK/LDH-coupled NADH absorbance 340 nm. inhibition, % at 10 µM;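 active = ranked among the strongest by inhibition in the single 10 µM screen, a fixed top-ranked set picked for dose follow-up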
Hits are given with their value. In the library only some 6.5% were active in any assay of this set; here they are far more common.

Screening O=C(CSc1nc2ccccc2c(=O)n1Cc1ccco1)NCc1ccccc1 returned PMK inhibit inactive, NADH coupling inactive, Autofluor 339 inactive, Spn DPM-DC inh inactive, A340 absorber inactive and Spn MK inh inactive.
Cc1cc(C)n2nc(SCc3cc(=O)n4c(C)cccc4n3)nc2n1 was read as PMK inhibit 28.0, NADH coupling inactive, Autofluor 339 inactive, Spn DPM-DC inh inactive, A340 absorber inactive and Spn MK inh inactive.
For CCOc1ccc2[nH]c(=O)c(CN(CCOC)C(=O)N3CCOCC3)cc2c1 the results were PMK inhibit inactive, NADH coupling inactive, Autofluor 339 3, A340 absorber inactive and Spn MK inh inactive.
CC1(C)OC(=O)C(=CNC(Cc2c[nH]c3ccccc23)C(=O)O)C(=O)O1 (stereo not drawn) was read as PMK inhibit inactive, NADH coupling inactive, Autofluor 339 inactive, Spn DPM-DC inh inactive, A340 absorber inactive and Spn MK inh inactive.
For CCOC(=O)c1oc2nc3c(cc2c1N)COC(C)(C)C3 the results were PMK inhibit inactive, NADH coupling inactive, Autofluor 339 2.8, Spn DPM-DC inh inactive, A340 absorber inactive and Spn MK inh inactive.
O=C(Cn1cc2c(n1)CCCC2)N1CCc2ccccc21 was read as PMK inhibit inactive, NADH coupling inactive, Autofluor 339 inactive, Spn DPM-DC inh inactive, A340 absorber inactive and Spn MK inh inactive.
Screening CCCn1c(=O)c(C(=O)Nc2nnc(C)s2)c(O)c2ccccc21 returned PMK inhibit inactive, NADH coupling inactive, Autofluor 339 inactive, Spn DPM-DC inh inactive, A340 absorber inactive and Spn MK inh inactive.
Screening CN(C)C(=O)c1c(-c2ccccc2)oc2ccc(O)cc12 returned PMK inhibit inactive, NADH coupling inactive, Autofluor 339 2.22, A340 absorber inactive and Spn MK inh inactive.
For COc1cccc(OC)c1C(=O)N1CCN(Cc2ccccc2C(F)(F)F)CC1 the results were PMK inhibit inactive, NADH coupling inactive, Autofluor 339 inactive, Spn DPM-DC inh inactive, A340 absorber inactive and Spn MK inh inactive.
For O=C(Nc1ccc(F)cc1)N(CCCN1CCOCC1)Cc1cc2cc3c(cc2[nH]c1=O)OCCO3 the results were PMK inhibit inactive, NADH coupling inactive, Autofluor 339 3.17, A340 absorber inactive and Spn MK inh inactive.
`c1csc(-c2cnc3ccccc3n2)c1` gave PMK inhibit inactive, NADH coupling inactive, Autofluor 339 3.64, A340 absorber inactive and Spn MK inh inactive.
For CC(=O)Nc1ccc(CN2CCN(c3cccc(C(F)(F)F)c3)CC2)cc1 the results were PMK inhibit inactive, NADH coupling inactive, Autofluor 339 inactive, Spn DPM-DC inh inactive, A340 absorber inactive and Spn MK inh 43.
O=C(c1cccn2c(=O)c3ccccc3nc12)N1CCN(c2ccccn2)CC1 was read as PMK inhibit inactive, NADH coupling inactive, Autofluor 339 inactive, Spn DPM-DC inh inactive, A340 absorber inactive and Spn MK inh inactive.
`CCCn1c(C)nc2c(c1=O)c1nc3ccccc3nc1n2CCc1ccccc1` gave PMK inhibit inactive, NADH coupling inactive, Autofluor 339 3.08, A340 absorber inactive and Spn MK inh inactive.
`Cc1cc2c3nonc3ccc2n1-c1ccccc1` gave PMK inhibit inactive, NADH coupling inactive, Autofluor 339 2.2, A340 absorber inactive and Spn MK inh inactive.
Screening COc1ccccc1-c1nnc(SCCN2CCOCC2)n1-c1ccc(C)cc1 returned PMK inhibit inactive, NADH coupling inactive, Autofluor 339 inactive, Spn DPM-DC inh inactive, A340 absorber inactive and Spn MK inh inactive.
For COc1cc(C)c(Br)cc1S(=O)(=O)N1CCCC1 the results were PMK inhibit inactive, NADH coupling inactive, Autofluor 339 inactive, Spn DPM-DC inh inactive, A340 absorber inactive and Spn MK inh inactive.
For CCN1CCN(C(c2ccccc2OC)c2nnnn2C2CCCCC2)CC1 (stereo not drawn) the results were PMK inhibit inactive, NADH coupling inactive, Autofluor 339 inactive, Spn DPM-DC inh inactive, A340 absorber inactive and Spn MK inh inactive.
Screening O=C(CSc1nc2nc(-c3cccs3)cc(C(F)(F)F)c2c(=O)[nH]1)NCc1ccco1 returned PMK inhibit inactive, NADH coupling inactive, Autofluor 339 4.9, A340 absorber inactive and Spn MK inh inactive.
